# Measured values: PubChem BioAssay AID1942 (Johns Hopkins Ion Channel Center, 2009)
# Screen size: about 2,400 compounds; about 580 (24%) were called active. A selection follows. A number with no mark means an inactive call.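 The calls were made as follows: active = activity change at or above the mean plus 3 SD of buffer wells without dofetilide, per plate; inactive = the rest.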
# Target: Potassium voltage-gated channel subfamily KQT member 2 (Rattus norvegicus) (UniProt O88943)
# Test: rat KCNQ2 channel activation by compounds alone, confirmation, counter-screen for hERG block protector project, cell-based, CHO, FluxOR thallium flux (AID 1942);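 also: normalized value minus buffer-control mean plus three SD of buffer wells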
# Settings: CHO-KCNQ2 cells, FluxOR thallium flux fluorescence; at 10 µM; stronger effect = higher value
# Sequence of Potassium voltage-gated channel subfamily KQT member 2 (Rattus norvegicus) (O88943 whole entry, looked up): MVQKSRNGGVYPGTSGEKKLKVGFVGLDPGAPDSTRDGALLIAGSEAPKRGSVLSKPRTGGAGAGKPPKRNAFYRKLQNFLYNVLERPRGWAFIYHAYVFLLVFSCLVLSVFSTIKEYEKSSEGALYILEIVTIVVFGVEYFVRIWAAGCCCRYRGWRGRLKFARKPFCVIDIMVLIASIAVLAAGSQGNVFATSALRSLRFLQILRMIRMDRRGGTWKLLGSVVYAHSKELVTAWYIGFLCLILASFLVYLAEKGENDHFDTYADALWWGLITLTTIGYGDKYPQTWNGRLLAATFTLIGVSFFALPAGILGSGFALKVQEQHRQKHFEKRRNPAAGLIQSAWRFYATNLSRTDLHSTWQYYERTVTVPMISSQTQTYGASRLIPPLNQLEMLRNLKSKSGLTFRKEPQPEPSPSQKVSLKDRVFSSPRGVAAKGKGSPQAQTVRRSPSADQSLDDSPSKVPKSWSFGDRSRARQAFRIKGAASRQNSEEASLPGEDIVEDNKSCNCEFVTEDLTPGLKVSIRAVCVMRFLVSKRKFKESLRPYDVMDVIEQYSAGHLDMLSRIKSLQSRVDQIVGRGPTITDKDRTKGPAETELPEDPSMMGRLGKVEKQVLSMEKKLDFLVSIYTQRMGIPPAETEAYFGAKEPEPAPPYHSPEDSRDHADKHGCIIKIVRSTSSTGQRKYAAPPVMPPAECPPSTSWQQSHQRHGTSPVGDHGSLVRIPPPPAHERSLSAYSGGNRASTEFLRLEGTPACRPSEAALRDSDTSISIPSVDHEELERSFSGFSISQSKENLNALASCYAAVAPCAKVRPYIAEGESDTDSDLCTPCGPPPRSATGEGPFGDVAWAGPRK
row,SMILES,"activity change, less the hit threshold"
1,O=C(Nc1cccn(Cc2c(Cl)cccc2Cl)c1=O)c1ccccc1Cl,-24.1%
2,O=[N+]([O-])c1ccc(S(=O)(=O)Nc2ccc(S(=O)(=O)N3CCCC3)cc2)cc1,-23.3%
3,N#Cc1c(N)c(C(=O)c2ccccc2)n2ccccc12,-16.1%
4,CCN1CCN(CCNC(=O)CCCn2nc(C)c3c(C)n(-c4ccc(C)cc4)nc3c2=O)CC1,-21%
5,CC(NC(=O)NC1CCCCC1)c1ccc2c(c1)OCO2 (stereo not drawn),51% (active)
6,CCC(C)NC(=O)Cn1nc(C(F)(F)F)c2c1CCCC2 (stereo not drawn),-23.4%
7,C/C(=N\NC(=O)c1ccc(Cl)cc1)c1ccc(Br)s1,-6.9%
8,O=C(COC(=O)c1cc[n+]([O-])cc1)Nc1cc([N+](=O)[O-])ccc1Cl,-11.7%
9,COc1cccc2sc(Nc3nnc(-c4ccc(F)cc4)o3)nc12,45.4% (active)
10,COc1ccccc1C1C(C(=O)c2ccc(C)o2)=C(O)C(=O)N1c1cc(C)on1 (stereo not drawn),-9.3%
11,Cc1c(OC(C(=O)O)c2ccccc2)ccc2c(-c3ccccc3)cc(=O)oc12 (stereo not drawn),-7%
12,CCOC(=O)C1=C(O)/C(=C/c2ccc(OCC(=O)O)c(OC)c2)SC1=Nc1ccc(OCC)cc1,-27.2%
13,O=C(NC(=S)Nc1cccc(Cl)c1N1CCCCC1)c1cccs1,-12.7%
14,Cc1ccc(Nc2cc(C)nn2-c2nc(C)cc(=O)[nH]2)cc1,68.6% (active)
15,COc1ccc(CC(=O)Nc2ccc(-c3noc(-c4ccccc4OC)n3)cc2)cc1,-16.7%
16,O=C(CN1CCN(c2ccc(Cl)cc2)CC1)Nc1ccc(F)cc1,-21.6%
17,c1ccc(-c2ccnc3nc(N4CCN(c5ccccc5)CC4)nn23)cc1,-26.3%
18,Cc1ccc(NC(=S)NC(=O)c2sc3ccccc3c2Cl)c(C(=O)O)c1,13.9% (active)
19,CCOc1ccc(N)c(SSc2cc(OCC)ccc2N)c1,-17%
20,Cc1cc(NC(=O)CSc2ccc3nnc(-c4cccs4)n3n2)no1,-20.2%
21,Cc1cc(SCC(=O)c2cccc([N+](=O)[O-])c2)nc(=O)[nH]1,-15.5%
22,O=C(NC(=S)Nc1ccccc1)c1cccs1,3.3% (active)
23,S=c1[nH]cnc2scc(-c3ccc(Br)cc3)c12,4.9% (active)
24,CCOC(=O)C1=C(N)Oc2cc(O)ccc2C1c1cccnc1 (stereo not drawn),-24.7%
25,C/C(=N\NC(=O)c1ccc(NS(=O)(=O)c2cccs2)cc1)c1ccc2c(c1)OCO2,-25.3%

row,SMILES,"activity change, less the hit threshold"
1,CC(=O)N1c2ccc(N=Cc3cc(Br)cc(Br)c3O)cc2CC1C (stereo not drawn),0.4% (active)
2,CSc1ccc(S(=O)(=O)N2CCC(C(=O)Nc3ccccc3C(F)(F)F)CC2)cc1,-14.7%
3,Cc1ccc(C(=O)NC2CCC(C)CC2)o1 (stereo not drawn),-20.7%
4,O=C(NC(=S)N(CC1CCC1)CC1CCCO1)c1cccc([N+](=O)[O-])c1 (stereo not drawn),39.6% (active)
5,Cc1csc2ncc(C(=O)N3c4ccccc4CC3C)c(=O)n12 (stereo not drawn),-9.8%
6,Cc1ccc(N=Cc2cc(Br)cc(Cl)c2O)cc1,5.8% (active)
7,CSCC[C@H](NC(=O)Nc1ccc(C)cc1C)C(=O)O,-12%
8,O=C(Nc1ccc2[nH]c(=S)sc2c1)Nc1ccccc1F,-19%
9,Cc1cc(C)cc(-n2c(C)cc(/C=N/NC(=O)CN(c3c(C)cccc3C)S(C)(=O)=O)c2C)c1,-19.4%
10,COc1ccc(C)cc1-n1nnnc1SCc1nc2ccccc2c(=O)[nH]1,-22%
11,COc1ccc(S(=O)(=O)c2snnc2C)cc1,-14.8%
12,CCCCNC(=O)CC(NS(=O)(=O)c1ccc(C)cc1)c1ccco1 (stereo not drawn),-14.3%
13,CCOC(=O)c1sc(NN=C(C(=O)OC)C(=O)OC)c(C(=O)OCC)c1C,-9.1%
14,CCn1c(O)c(N=NC2=NC(=O)CS2)c2ccccc21,-5.8%
15,c1ccc(-c2ccc(-c3ccncn3)cc2)cc1,-16.2%
16,CC(C)OC(=O)N(C)c1ccc(C(O)(C(F)(F)F)C(F)(F)F)cc1,-9.3%
17,CC(Nc1ccc(F)cc1)=[N+](C)CCNS(=O)(=O)c1ccc(Cl)cc1,-10.9%
18,CC1CCN(C(=O)CSc2nnc(CNC(=O)c3ccco3)o2)CC1,-12.8%
19,CCCSC(=S)c1c(C)[nH]n(-c2ccccc2)c1=O,49.7% (active)
20,O=C(COc1ccccc1)NC(=S)Nc1ccc2c(c1)Cc1ccccc1-2,-19.3%
21,CCC1=NN(C(=O)c2ccc(Cl)cc2)C(O)(c2ccccc2)C1 (stereo not drawn),-23.9%
22,Cc1cc2ccccn2c1C(=S)NC(=O)c1ccccc1,40.3% (active)
23,O=c1c2ccc(Cl)cc2[nH]c(=S)n1CCC1=CCCCC1,9.4% (active)
24,N#Cc1ccc(-c2nc3cc(Cl)ccc3c(=O)n2O)cc1,1.6% (active)
25,COC(=O)c1ccc(C(=O)NC(=S)Nc2nc3c(s2)CC(C)CC3)cc1 (stereo not drawn),-11.7%

row,SMILES,"activity change, less the hit threshold"
1,O=C(N/N=C/c1ccc(OC(F)F)cc1)C1=COCCO1,-10.9%
2,Cc1cccc(NC(=O)CN2C(=O)S/C(=C\c3ccc(-c4cccc(C(=O)O)c4C)o3)C2=O)c1,-15.3%
3,Cc1[nH]n(-c2cccc3ccccc23)c(=O)c1/C=N/c1sc2c(c1C#N)CCC2,-0.6%
4,O=C(CSc1nnc(SCc2ccccc2)s1)N/N=C/c1ccc(Cl)cc1Cl,-22.9%
5,O=C(NCc1ccco1)c1ccc(OCC2CCCO2)cc1 (stereo not drawn),-26.4%
6,O=C(CSc1cn(CC(=O)N2CCCC2)c2ccccc12)NCC1CCCO1 (stereo not drawn),-27.5%
7,Cc1cc(C)cc(-n2nnc(C(=O)NCc3ccc4c(c3)OCO4)c2N)c1,-15.8%
8,O=C(Nc1nc(=S)ss1)c1ccc(Cl)cc1Cl,100% (active)
9,Cc1snnc1C(=O)NC(=S)Nc1ccccc1,30.3% (active)
10,CCOC(=O)c1c(C)[nH]c(=S)c(C#N)c1-c1ccc(Cl)cc1,5.2% (active)
11,O=[N+]([O-])c1cccc(/C=N/N=C\c2ccccc2)c1,-20.8%
12,CCOC(=S)NC(=O)c1sc2ccccc2c1Cl,51.3% (active)
13,CC(C)Oc1ccccc1C1(c2ccccc2)NC(=O)NC1=O (stereo not drawn),-22.4%
14,Cc1ccc(C(=O)CC(=O)COc2ccc(Cl)cc2C)cc1,-1.4%
15,Cc1c(-c2ccccc2)sc2nc[nH]c(=S)c12,43.6% (active)
16,N=C1S/C(=C\c2ccco2)C(=O)N1c1nccs1,-12%
17,O=C(CCCOc1ccc(Cl)cc1Cl)Nc1ccccc1C(=O)O,-39.2%
18,Cc1ccc(/C=N/N2C(=O)c3ccccc3NC2c2ccc(C)cc2)cc1 (stereo not drawn),-15.6%
19,O=C(Nc1ccc(-c2csc(Nc3cccc(C(F)(F)F)c3)n2)cc1)c1ccccc1,-23.8%
20,COc1cccc(OC)c1C(=O)NC(=S)N1CCN(c2ccc(C(F)(F)F)cc2[N+](=O)[O-])CC1,-33.8%
21,CCc1cc(=O)[nH]c(SCc2ccc(C)cc2)n1,-15.8%
22,COc1ccc(C(=O)CC(=O)C(=O)Nc2ccc(Cl)cc2)cc1,-2.1%
23,COc1ccc(OC)c(S(=O)(=O)Nc2ccc(O)c3ccccc23)c1,-22.3%
24,S=c1[nH]nc(Nc2ccc(Cl)cc2)s1,-19.3%
25,COC(=O)CSc1nnc(COc2ccc3ccccc3c2)o1,-16%

row,SMILES,"activity change, less the hit threshold"
1,CCCCc1cc(=O)oc2c(C)c(OCC(=O)NCc3ccccn3)ccc12,-13.4%
2,CC12CN3CC(C)(CN(C1)C3c1ccc3c(c1)OCO3)C2=O (stereo not drawn),-15.9%
3,C[n+]1ccccc1/C=C/c1c(F)cccc1F,-10.9%
4,O=C(c1n[nH]c2c1CCCC2)n1ccnc1,-12.7%
5,Cc1cccc(N(C(=O)c2csnn2)C(C(=O)NCc2ccccc2)c2ccncc2)c1 (stereo not drawn),-10.4%
6,Cc1cccc(C)c1NC(=S)NC(=O)c1ccc(Br)o1,66.5% (active)
7,S=c1[nH]c(-c2ccc(Cl)cc2)cs1,119% (active)
8,O=C1C=C(c2ccccc2)OC(=O)C1C(=O)c1ccccc1 (stereo not drawn),-12.8%
9,CNC(=S)N/N=C/c1cc(Br)cc(Br)c1O,-6.6%
10,CC1CCCCC1NC(=S)NC(=O)c1sc2ccccc2c1Cl (stereo not drawn),-10%
11,COc1ccc(Cl)cc1C(=O)NNC(=S)NC(=O)/C=C/c1ccco1,-17%
12,COc1ccc(NC(=O)C(=O)NNC(=O)COc2ccc(OC)cc2)cc1,-24.3%
13,O=C(NC(=S)N1CCN(c2ccc(C(F)(F)F)cc2[N+](=O)[O-])CC1)c1cccs1,15.6% (active)
14,COc1ccccc1C(=O)NNC(=O)C(=O)Nc1cccc(Cl)c1C,131% (active)
15,COc1ccc(NC(=O)C2CC3CCC2C3)c(OC)c1 (stereo not drawn),15.8% (active)
16,CC1=NN(C(=O)c2cc(C)nn2C)C(O)(C(F)(F)F)C1 (stereo not drawn),-11.2%
17,Cc1cccc(N2CCN(C(=O)Cc3c(C(=O)O)[nH]c4ccc(Cl)cc34)CC2)c1C,16.8% (active)
18,Cc1cc(Cl)ccc1OC(C)C(=O)NCCc1ccc2c(c1)OCCO2 (stereo not drawn),-30.8%
19,CC(C)(C)OC(=O)C(Cl)(C(=O)OC(C)(C)C)c1ccc2nnnn2n1,-14.5%
20,O=C(O)c1ccccc1NC(=O)C1CCN(S(=O)(=O)c2cccc3nsnc23)CC1,-7%
21,Cc1ccc(NC(=O)C(=O)NNC(=O)c2ccccc2C)cc1Cl,90.3% (active)
22,O=C(COc1ccc2ccccc2c1)NNC(=O)C(=O)Nc1ccccc1,47.2% (active)
23,Cc1ccc2nc(SCC(=O)N3CCCCCC3)nc(=O)n2c1,-23.7%
